The whole screen tested about 69,000 compounds, of which about 8,600 (12%) showed an effect of 50% or more. This excerpt belongs to a sample that is enriched for strong results.

In the assay the test system is Plasmodium berghei. Kind of assay: Screen against P. berghei liver stage (PbLuc), transformed with Luciferase, at 10uM. The note with it: tested at 10 uM. Format: functional, HepG2.
As for `Cc1noc(C(C)N2CCN(CCOCC(F)(F)F)CC2)n1` (stereo not drawn), the INHIBITION is listed as 12.85%. The value for `CCCN1C[C@H](NC(=O)c2cccs2)[C@@H](c2ccc(OC)cc2)C1` was 31.6%; that for `CCS(=O)(=O)N1CCc2c(cccc2NC(=O)NCCO)C1` was 50.8%. The value for `Cc1cc(NCCC(=O)NC2CCCC2)nc(-c2ccncc2)n1` was 4.52%. The value for `CCc1cnc2c(c1Nc1ccccc1OC)c(=O)n(C)c(=O)n2C` was 15.4%; that for `COCCN1CC(=O)N2CC[C@@H](O)C[C@H]2C1=O` was 10.615%; that for `O=C(c1ccsc1)N1C[C@H]2CN(Cc3cccnc3)C(=O)[C@H]2C1` was 4.61%. For the molecule `Cc1csc(CN2C[C@@H]3CN(C)CCO[C@@H]3C2)n1`, the INHIBITION is recorded as 57.5%. The value for `Cc1nnc(N2CCCC3(CN(c4ccccn4)CCO3)C2)o1` (stereo not drawn) was -34%. As for `COC(=O)CNC(=O)Cn1ccc2cccc(OC)c21`, the figure is 48.9%; as for `CC(O)CN1CCC(CN(C)Cc2cccc(C(=O)N(C)C)c2)CC1` (stereo not drawn), 21.5%; as for `CN1C(=O)CC(c2cnn(C)c2)C12CCN(C(=O)c1cscn1)CC2` (stereo not drawn), 61.4%. The value for `CN(C)C(=O)CCNC(=O)Nc1cccc(Cl)c1-n1cccn1` was -10.3%; that for `CC(=O)Nc1ccc(Oc2cccc(CN3CCCC3)c2)cc1` was 27.9%; that for `COCCN1CCCC(c2cncc(Oc3ccccc3OC)n2)C1` (stereo not drawn) was -5.71%.

Take `CN(C(=O)NC1CC1)C1CCN(c2ccc(Cl)cc2)CC1`: the INHIBITION is 13.9%. As for `Cc1nn(C)c(C)c1CC(=O)N1CCCC(n2ccnc2)C1` (stereo not drawn), the figure is 44.3%. The value for `FC1(F)CCN(Cc2cccnc2)CC12CCN(c1cnccn1)C2` (stereo not drawn) was -20.1%; that for `COc1ccc(C)cc1CN1CCCC1Cn1nc(C)nc1C` (stereo not drawn) was 25.3%.

`CC(C)(O)CCc1cccc(C(=O)N2CCC3(CCOCC3)CC2)c1`: the INHIBITION is given as -147%. The value for `CN(Cc1cc(C(C)(C)C)n[nH]1)C(=O)c1c[nH]nc1-c1cccc(F)c1` was 30.4%; that for `CCc1nccn1-c1cncc(C2CCCN2)n1` (stereo not drawn) was 51.7%; that for `Cc1ccc2cccc(S(=O)(=O)N(C)CC3CCN(C)CC3)c2n1` was 17.6%. As to `O=C(CCN1CCCO1)N1CC[C@@H](CNC(=O)N2CCCC2)[C@H](O)C1`, the INHIBITION is recorded as 43.7%. Regarding `CN(C(=O)c1ccc(Cl)c(S(C)(=O)=O)c1)c1ccccc1`, the INHIBITION was 5.91%. The value for `c1cc(CNCC2Cn3nncc3CO2)co1` (stereo not drawn) was -21.7%; that for `Cc1nn(C(C)C)cc1S(=O)(=O)N(C)Cc1nonc1C` was 11.8%; that for `CN(Cc1ccccc1)CC(C)(C)NC(=O)c1cnccn1` was 64.5%. The value for `O=c1[nH]c2csnc2c(=O)n1Cc1ccc(Br)cc1` was 29.1%. As for `Cc1ccc(-c2noc(C(C)(C)NS(C)(=O)=O)n2)cc1F`, the figure is 15.4%. As to `CC(C)c1cc(NCC(C)N2CCCC2)n2nccc2n1` (stereo not drawn), the INHIBITION is reported as 65.1%.

In the case of `CN(CC(F)(F)F)C(=O)c1ccc(F)c(NS(C)(=O)=O)c1`, the INHIBITION is given as -43.5%.

With `CN(C)CCN1C2(CCN(Cc3nccs3)C2)c2ccccc2S1(=O)=O` (stereo not drawn), the INHIBITION is recorded as 80%.

`COC(=O)c1ccc(C(=O)NCC(O)c2cccn2C)cc1` (stereo not drawn): the INHIBITION came out at -52.5%. On to `CC(Cn1ccnc1)NC(=O)NCCc1cccs1` (stereo not drawn), for which the INHIBITION is -17.08%. The value for `Cc1ncnc2c1CCN(Cc1nccs1)CC2` was 8.85%; that for `O=C(CSCc1ccncc1)NCc1csc(Br)c1` was 43.2%. As for `Cn1cc(CN2CCc3ccc(=O)n(CC4CC4)c3CC2)cn1`, the figure is 89.1%; as for `Cc1cnn(CC2CN(CC(=O)NCc3ccc(C)s3)CCO2)c1` (stereo not drawn), 19.4%; as for `Cc1nc(C)n(CC2CCCN(Cc3cn4c(C)cccc4n3)C2)n1` (stereo not drawn), 5.03%. For `CCn1nnc2c1C(COCCN(C)C)CN(S(=O)(=O)CC)C2` (stereo not drawn), the INHIBITION was 52.6%.

`CC(Cn1ccnc1)NC(=O)N1CCN(Cc2cccs2)CC1` (stereo not drawn): the INHIBITION is recorded as 49.1%.

With `COc1ccc(-n2cccn2)c(CN2CCC3(CCNCC3)C2)c1`, the INHIBITION is 53%. The value for `O=C(c1cccnc1)N1Cc2nccn2CC(COc2cccnc2)C1` (stereo not drawn) was 9.51%; that for `Cc1cc(C(=O)N2CC[C@@H]3CN(CCC(C)C)S(=O)(=O)[C@@H]3CC2)no1` was 6.27%.

Regarding `O=C(CN1CCN(c2ccc3nncn3n2)CC1)NC1CCCCC1`, the INHIBITION was -4.16%. As for `Cc1ccc2c(n1)N(C)CCN(C(=O)C1CC1)C2`, the figure is 7.84%.

On to `CC(=O)N1Cc2ccccc2C[C@H]1C(=O)N(C)Cc1ccccn1`, for which the INHIBITION is 40.7%.

On to `CC1(C(=O)N2CCOCC2)CN(Cc2cccnc2)CCO1` (stereo not drawn), for which the INHIBITION was 2.71%. As for `CCn1ccnc1CN1CCN(Cc2ccc(C#N)cc2)CC1`, the figure is 48.1%; as for `CC(=O)OCc1ccc(CN2CCCCCC2c2cc(C)no2)o1` (stereo not drawn), 18.3%. As for `CCN(Cc1ccco1)C(C)c1nc(C)no1` (stereo not drawn), the figure is -97.2%. The value for `CCOC(=O)CSc1nnc(C(N)CC(C)C)o1` (stereo not drawn) was -28.4%. Turning to `COc1ncccc1CN1CCn2c(Cn3cncn3)cnc2C1`, the INHIBITION is listed as 7.96%.

For the molecule `CC(C)CNC(=O)CC1(Cn2cnnn2)CCCCC1`, the INHIBITION is reported as 67.3%. As for `Cc1ccccc1OC1CCN(CC(=O)Nc2cnn(C)c2C)CC1`, the INHIBITION was 33.2%. The value for `CCS(=O)(=O)NC[C@]12COC[C@H]1CN(Cc1ccccn1)C2` was 4.27%. As for `CC(C)N(CCS(C)(=O)=O)Cc1csc(Cc2ccc(Cl)cc2)n1`, the figure is 35%. As for `Cc1ccc(CN(Cc2ccccn2)C(=O)CCC2CCCN(C)C2)s1` (stereo not drawn), the INHIBITION was 49%. Consider `CCc1cccc(OCCn2cccc(C#N)c2=O)c1`, for which the INHIBITION came to 68.3%. For the molecule `CN(Cc1cc(C2CC2)[nH]n1)C(=O)C(c1cccnc1)N1CCCC1` (stereo not drawn), the INHIBITION was 68.4%.

For the molecule `CN(C)CCN1C[C@@H]2CN(c3ccccc3)C[C@@H]2C1=O`, the INHIBITION is 53.9%. The value for `COCC(=O)NC1(c2cccc(C(F)(F)F)c2)CCC1` was 38.7%; that for `CCc1noc(C(C)N(C)Cc2cc(Br)ccc2OC)n1` (stereo not drawn) was 51.5%; that for `COc1cccc(CN2CCCCCC2c2cccc(F)c2)c1O` (stereo not drawn) was -0.29%.

For the molecule `CN(C)C(=O)N[C@H]1CN(Cc2ccc3c(c2)OCO3)[C@@H]2CCCO[C@H]12`, the INHIBITION was 27.2%. As for `C[C@H](NS(C)(=O)=O)C(=O)NCc1cc(-c2ccco2)n[nH]1`, the figure is 2.6%. As for `Cc1nccc(C2CCCCN2Cc2cccc(F)c2)n1` (stereo not drawn), the figure is 43.6%. The value for `Cc1nn(C)c(C)c1CN(Cc1cccn1-c1ncccn1)C(C)C` was -30.5%; that for `COc1cccc(CNC(=O)C(C)n2ccnc2C(C)C)c1OC` (stereo not drawn) was 62.1%.

Regarding `CCn1cc(CN2CCc3nc(N4CCOCC4)nc(O)c3CC2)cn1`, the INHIBITION was 29.6%. As for `COc1ccc(CN2C[C@@H]3CCCO[C@@H]3[C@H](NC(=O)CC3CC3)C2)cc1`, the figure is -3.52%; as for `CC(C)NC(=O)N1CC[C@@H]2CN(Cc3ccccc3)S(=O)(=O)[C@@H]2CC1`, 31.8%; as for `COc1ccc(NCCC(=O)NCc2cccnc2N(C)C)cc1`, -14.9%. As for `CC(O)CN1CCC(CNCc2ccc(OC(F)(F)F)cc2)CC1` (stereo not drawn), the INHIBITION is recorded as 44.7%. As for `COC(=O)CC1C(=O)NCCN1c1nc2c(s1)c(C)nn2C` (stereo not drawn), the figure is 51.1%. As for `COc1ccc2c(C)c(C(=O)NC3CCN(S(C)(=O)=O)CC3)oc2c1`, the figure is -112%; as for `CN1CCC(CNC(=O)NCc2ccc(F)cc2)CC1`, -33%.

As to `Cc1[nH]c(=O)[nH]c(=O)c1CN1CCCC(CCc2ccccc2)C1` (stereo not drawn), the INHIBITION worked out at -38.2%.

For the molecule `CN(Cc1ccccc1)CC(C)(C)NC(=O)c1ccc(C(N)=O)cn1`, the INHIBITION stood at 52.2%. The value for `COCCN(C)C(C(=O)O)c1ccc(C)c(C)c1` (stereo not drawn) was 19.4%; that for `O=C1COC2(CCN(CC3CC3)CC2)CN1c1cncnc1` was -33.3%; that for `COCCC(=O)N1CCCC1c1csc(Nc2ncccn2)n1` (stereo not drawn) was 36.7%. As to `CCN(CC)C(=O)CNS(=O)(=O)c1cc(Br)ccc1F`, the INHIBITION is 23%.

Take `CC(C)S(=O)(=O)N1CCC(c2cc3n(n2)[C@@H](C(F)(F)F)C[C@@H](C)N3)C1` (stereo partly drawn): the INHIBITION amounted to 27.3%. For `Cc1cccc2ncn(C(C)Cn3cccn3)c(=O)c12` (stereo not drawn), the INHIBITION stood at 31.7%. For `O=C1CC(c2ccccc2F)c2c(n(C3CCCC3)[nH]c2=O)N1` (stereo not drawn), the INHIBITION was found to be 68.5%.

As to `Cc1noc(CN(C)c2ccccc2)n1`, the INHIBITION stood at 29.8%. The value for `c1cc(-c2cnc(C3CCNCC3)cn2)n[nH]1` was 38.7%; that for `CCn1c(Cn2cncn2)nnc1C1CCN(C2CCOCC2)CC1` was 15.7%. The value for `Cc1nc(CCNC(=O)NCc2cccc(N(C)C)n2)cs1` was -24.3%; that for `CN1C(=N)NC(=O)/C1=C\c1ccc(-c2ccc(F)cc2)o1` was 19.3%; that for `CN(C)C(=O)C1CCCN1c1ccnc2ccsc12` (stereo not drawn) was 1.75%.

`CC(Nc1ccc(F)cc1)c1nnnn1-c1ccccc1` (stereo not drawn): the INHIBITION was 81.7%. Turning to `CCc1nc(C)c(-c2nccn2CC2CCCCO2)[nH]1` (stereo not drawn), the INHIBITION is given as -10.2%. The value for `Cc1cn2c(=O)c(-c3ccnc(N[C@@H](C)CO)n3)cnc2s1` was 27.8%. The value for `CCOC1COC2(CCN(S(=O)(=O)c3ccc(F)cc3)CC2)C1` (stereo not drawn) was 45.7%; that for `COc1ccccc1CN(Cc1cccs1)S(=O)(=O)N(C)C(C)C` was 67.5%. The value for `O=C(N1CCCC1)N1CCN(Cc2cccnc2)c2ncccc2C1` was 31.2%; that for `Cc1nc2c(c(NCC(O)c3ccccc3Cl)n1)CCNCC2` (stereo not drawn) was -32.6%; that for `CCOc1ccc(S(=O)(=O)N(CCOC)Cc2ccncc2)cc1F` was 58.8%. Consider `COc1ccc(CN2CC(=O)N(c3ccc(C)cc3)CC2C)cc1O` (stereo not drawn), for which the INHIBITION is 43.2%. The value for `COc1cccc(CN2C[C@@H]3COC[C@]3(CN3CCOCC3)C2)c1` was 29.9%.

In the case of `Cc1ccc(-c2nnc(C3CCCN3S(=O)(=O)c3cnn(C)c3C)o2)s1` (stereo not drawn), the INHIBITION is 19.02%. With `CN(C(=O)Cc1ccccc1Cl)C1CCN(c2ccccn2)CC1`, the INHIBITION is 60.5%. Take `COCC1CCCN(C(=O)c2ccc(NC(=O)CC(C)C)c(C)c2)C1` (stereo not drawn): the INHIBITION was 4.97%. As for `Cn1ncc2c(=O)[nH]c(CN3CCCC3CC(C)(C)C)nc21` (stereo not drawn), the figure is 19.6%; as for `CS(=O)(=O)N1C[C@H]2CC[C@@H](C1)N(Cc1ccsc1)C2`, 10.2%.

Source of the values: ChEMBL document CHEMBL4513216, “Probing the Open Global Health Chemical Diversity Library for Multistage-Active Starting Points for Next-Generation Antimalarials” (ACS Infect Dis, 2020).
